Laboratory results taken from paper PMC4336329 (PLoS ONE, 2015).
Screen size: about 310,000 compounds; about 14,000 (4.5%) showed an effect of 50% or more. Effects have a minus sign here. What follows is part of a selection rich in strong results, with near analogues and random picks from the rest.

target: human ether-à-go-go-related gene (hERG) potassium channel (human, UniProt Q12809); test: primary screen, population patch clamp on CHO cells stably expressing hERG; higher = less effect of the substance
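Also: peak tail current of the secondary pulse compared with the same well before compound.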

human ether-à-go-go-related gene (hERG) potassium channel, sequence (Q12809 whole entry, looked up): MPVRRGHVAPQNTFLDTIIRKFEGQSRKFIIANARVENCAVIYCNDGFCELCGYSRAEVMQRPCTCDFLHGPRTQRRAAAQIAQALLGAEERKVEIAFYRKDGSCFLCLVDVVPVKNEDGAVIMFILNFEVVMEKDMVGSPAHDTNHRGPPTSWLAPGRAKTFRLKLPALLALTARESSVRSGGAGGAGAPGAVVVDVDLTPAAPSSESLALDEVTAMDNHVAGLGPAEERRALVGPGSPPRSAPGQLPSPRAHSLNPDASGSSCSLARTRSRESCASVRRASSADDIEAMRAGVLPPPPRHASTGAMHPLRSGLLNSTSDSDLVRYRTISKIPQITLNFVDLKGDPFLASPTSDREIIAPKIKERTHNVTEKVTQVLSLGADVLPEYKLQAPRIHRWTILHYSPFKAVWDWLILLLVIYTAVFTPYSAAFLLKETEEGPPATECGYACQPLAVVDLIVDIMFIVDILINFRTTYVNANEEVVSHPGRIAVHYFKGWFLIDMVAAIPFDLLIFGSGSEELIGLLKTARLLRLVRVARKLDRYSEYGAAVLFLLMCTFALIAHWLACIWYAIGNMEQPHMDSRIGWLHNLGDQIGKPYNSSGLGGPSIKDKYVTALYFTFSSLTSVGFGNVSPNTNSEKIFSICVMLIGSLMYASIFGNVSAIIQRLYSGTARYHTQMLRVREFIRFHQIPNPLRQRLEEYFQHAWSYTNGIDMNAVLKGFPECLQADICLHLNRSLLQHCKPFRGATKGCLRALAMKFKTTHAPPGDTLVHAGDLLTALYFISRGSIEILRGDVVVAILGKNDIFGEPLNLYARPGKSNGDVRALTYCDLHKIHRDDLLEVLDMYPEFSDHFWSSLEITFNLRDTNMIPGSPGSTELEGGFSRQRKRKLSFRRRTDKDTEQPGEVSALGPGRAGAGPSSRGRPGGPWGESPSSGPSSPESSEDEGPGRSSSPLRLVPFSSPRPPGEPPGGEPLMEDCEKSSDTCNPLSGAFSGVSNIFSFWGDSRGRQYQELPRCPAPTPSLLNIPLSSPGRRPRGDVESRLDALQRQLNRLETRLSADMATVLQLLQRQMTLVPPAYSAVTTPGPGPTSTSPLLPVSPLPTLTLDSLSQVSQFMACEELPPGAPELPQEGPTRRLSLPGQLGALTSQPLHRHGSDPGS

| SMILES | hERG current change (%, negative = inhibition) at 10uM |
| --- | --- |
| COc1ccc(Cl)cc1NC(=O)C(C)N1CCc2ccccc21 (stereo not shown) | 23.9% |
| O=C(Nc1ccc(N2CCOCC2)cc1)c1cc2ccccc2o1 | 4.38% |
| Cn1nnnc1P(=O)(c1ccccc1)c1ccccc1 | 7.84% |
| Cc1cccc2sc(N3CCN(C(=O)C4COc5ccccc5O4)CC3)nc12 (stereo not shown) | -31.3% |
| CC(=O)N1N=C(c2ccc(NS(C)(=O)=O)cc2)CC1c1ccc2nccnc2c1 (stereo not shown) | -63.2% |
| CCOc1ccc(OCC(=O)Nc2ccc(OC)cc2[N+](=O)[O-])cc1 | 3.3% |
| CCOc1ccccc1N(CC(=O)NC1CCCC1)C(=O)CCCC(=O)Nc1ccccn1 | -8.6% |
| O=[N+]([O-])c1ccc2cn(-c3ccccc3)nc2c1 | -0.226% |
| CC(=O)Nc1nonc1-c1nc2ccccc2n1Cc1ccccc1 | 13.2% |
| CN(C)CCCNc1ccc(-c2nn(C)c(=O)c3ccccc23)cc1[N+](=O)[O-] | -16% |
| COc1cccc(/C=N/NC(=O)CNC(=O)c2ccc3c(c2)OCCO3)c1O | -0.701% |
| CSc1nc(Cc2ccc(Cl)cc2)nc2ccccc12 | -16.7% |
| CCOC(=O)N1CCN(C(=O)COc2cccc3c2CCN(Cc2ccccc2C)C3=O)CC1 | -40.7% |
| Cc1ccc(CNS(=O)(=O)c2ccc(F)c(F)c2)n1C | 15.3% |
| CC(=O)c1ccc(OCC(O)CN(C)CCOc2ccc(Br)cc2)cc1 (stereo not shown) | 23.4% |
| Cc1ccc(OCc2nc(C#N)c(NCCCn3ccnc3)o2)cc1 | -56% |
| CC(C)NC(=O)CN(Cc1ccc2c(c1)OCO2)C(=O)CCC(=O)Nc1ccccn1 | 1.7% |
| O=C(c1ccc(Cl)c(S(=O)(=O)N2CCCCC2)c1)N1CCN(Cc2ccccc2)CC1 | -59.1% |
| OCCOCCn1c(CCNc2nc(-c3ccc(Cl)cc3)cs2)nc2cc(Cl)c(Cl)cc21 | 3.83% |
| CCN1CCN(CCNC(=O)c2ccc(CS(=O)(=O)c3c(Cl)cccc3Cl)o2)CC1 | -8.19% |
| Cc1ccc(N2C(=O)N(CC(=O)NC(c3ccccc3)c3ccccc3)C(=O)C2C)cc1 (stereo not shown) | -32.6% |
| CC1CCCN(S(=O)(=O)c2ccc3oc(=O)ccc3c2)C1 (stereo not shown) | -19.4% |

| SMILES | hERG current change (%, negative = inhibition) at 10uM |
| --- | --- |
| CCOC(=O)N/N=C(\C)c1ccc(Oc2ncccn2)cc1 | 17.1% |
| CN(CC(=O)N1CCc2ccccc21)S(=O)(=O)c1ccc(Cl)cc1 | -51.2% |
| Oc1ccc(Br)cc1CN1CCCCCCC1 | -47.6% |
| CCN(CC)S(=O)(=O)c1ccc(OC)nc1 | 10.4% |
| Cc1nc(-c2ccc(Cl)cc2)sc1C1(C)CC(c2ccc(OC(F)(F)F)cc2)=NO1 (stereo not shown) | 10.3% |
| CCOC(=O)C1CCN(C(=O)C2CCN(S(=O)(=O)CC)CC2)CC1 | -2.7% |
| OC(COC(c1ccc(F)cc1)c1ccc(F)cc1)CN1CCc2ccccc2C1 (stereo not shown) | -73.7% |
| COc1cccc(NC(=O)CN(C)C(=O)c2cc(S(=O)(=O)N3CCCCCC3)ccc2OC)c1 | -50.9% |
| CC(C)CC(COCc1ccc([N+](=O)[O-])cc1)N1CCN(C(=O)c2ccc(C(F)(F)F)cc2)CCC1=O (stereo not shown) | -67.1% |
| COCCCN(CC(=O)O)S(=O)(=O)c1cccc(Cl)c1 | 16.3% |
| Cc1ccc(S(=O)(=O)Cn2nnnc2CN2CCN(Cc3ccc4c(c3)OCO4)CC2)cc1 | -28.7% |
| Cc1ccc(C)c2nc3sc(C(=O)O)cc3cc12 | 20.9% |
| COc1ccc(CC(=O)NCc2ccc(F)cc2)cc1S(=O)(=O)N1CCOCC1 | -8.29% |
| C[C@]12CC[C@@H]3c4ccc(O)cc4C(=O)C[C@H]3[C@@H]1CC[C@@H]2O | -52.7% |
| Cc1ccccc1C(=O)Nc1ccnn1C1CCN(Cc2cnn(C(C)C)c2)CC1 | -72.3% |
| Cc1ccc(C2CC(=O)C=C(NCc3ccccc3)C2)cc1 (stereo not shown) | -38.8% |
| Cc1ccc(CNC(=O)/C=C/c2ccc(S(=O)(=O)NCc3ccco3)cc2)cc1 | -1.37% |
| COc1ccc(/C=C(\NC(=O)c2cccs2)C(=O)Nc2cccc3ccccc23)cc1OC | -7.06% |
| O=C(NCc1cccnc1)C1CCCN(S(=O)(=O)c2ccc(Cl)cc2)C1 (stereo not shown) | -26.9% |
| COC(=O)C1=C(C)N(CCCC(=O)O)C(=O)NC1c1cccc2ccccc12 (stereo not shown) | 5.92% |
| O=C(CCNS(=O)(=O)c1ccc(Cl)cc1)N1CCOCC1 | 22.4% |
| O=C(O)COc1ccccc1Cc1ccccc1 | 5.22% |

| SMILES | hERG current change (%, negative = inhibition) at 10uM |
| --- | --- |
| CCCOc1ccc(NC(=O)C2CC(=O)N3CCCN=C3S2)cc1 (stereo not shown) | -11% |
| O=S(=O)(c1cccs1)N1CCC(CO)(Cc2ccc(Cl)cc2)CC1 | -7.74% |
| O=C1CCN(Cc2ccccc2)CCN1CCOc1ccccc1 | -10.4% |
| Cc1ccc(C(=O)N/C(=C/c2ccc(C(C)C)cc2)C(=O)NCCCN2CCOCC2)cc1 | -65.8% |
| Cc1cc(C)c(S(=O)(=O)N(CC(=O)NCc2cccnc2)C2CCCCC2)c(C)c1 | -37.4% |
| CN(C)CCNc1c2c(c(C#N)c3nc4ccccc4n13)CCCC2 | -23.5% |
| CC(C)(C)c1ccc(OCCOCCn2cnc3ccccc3c2=O)cc1 | -36.8% |
| Fc1ccc(CCNCc2ccc(Br)cc2)cc1 | -53.8% |
| COc1ccc(CN2CCC(Oc3ccc(C(=O)N4CCCC4)cc3)CC2)c(F)c1 | -51.4% |
| CCCCCCn1c(SCC(C)C)nc2c1c(=O)[nH]c(=O)n2C | 10.3% |
| N#C/C=C(/N)N1CCN(c2ccc(Cl)c(Cl)c2)CC1 | -73.9% |
| CCOC(=O)c1cnc2c(C)cccc2c1NCc1ccco1 | -67.9% |
| CCOC(=O)C1(CCCc2ccccc2)CCN(C(=O)CCOC)CC1 | -46.8% |
| Cc1cc(=O)n2nc(N3CCCC(C(=O)NCc4ccc(Cl)cc4)C3)sc2n1 (stereo not shown) | -71.7% |
| O=C(CCC1CCN(C(=O)c2cncs2)CC1)Nc1ccccc1 | -4.83% |
| CCOC(=O)CC(NC(=O)C1c2ccccc2Oc2ccccc21)c1ccc(C)cc1 (stereo not shown) | 5.66% |
| COc1cc(C2c3c(-c4ccccc4)n[nH]c3C(=O)N2c2ccc(C(=O)O)cc2)ccc1O (stereo not shown) | 8.38% |
| COc1cc(NC(=O)CN(c2ccc(C)cc2)S(=O)(=O)c2c(C)noc2C)cc(OC)c1 | 16.3% |
| COc1ccc(N2CCN(C(=O)c3nc4nc(C)cc(C)n4n3)CC2)cc1 | 9.69% |
| O=C(COC(=O)CCc1nc2ccccc2s1)NC(=O)NCc1ccco1 | -11.4% |
| O=c1[nH]c(=O)n(CCC2=CCCCC2)c(O)c1/C=N/N1CCOCC1 | -21.6% |
| CN(CC(=O)Nc1cc(S(=O)(=O)N2CCCC2)ccc1Cl)Cc1cccs1 | -16% |

| SMILES | hERG current change (%, negative = inhibition) at 10uM |
| --- | --- |
| CS(=O)(=O)c1ccc(C(=O)NC2CCCc3ccccc32)cc1 (stereo not shown) | 20% |
| O=C(NCCc1ccccc1)c1ccc(CS(=O)(=O)c2ccc(Br)cc2)o1 | 10.2% |
| COc1ccccc1NC(=O)Cn1c(C)cc(=O)c2cccc(OC)c21 | -33.3% |
| C/C(=N\NC(=O)CN1CCN(Cc2ccccc2)CC1)c1cccs1 | -50.9% |
| O=C(N/N=C\c1ccc2c(c1)OCO2)c1ccc(Cn2cc(Br)c([N+](=O)[O-])n2)o1 | -8.65% |
| CC(NS(C)(=O)=O)C(c1cccs1)N1CCN(c2ccccc2F)CC1 (stereo not shown) | 6.04% |
| CSc1ccc(CN2CCCCCC2)cc1 | -35% |
| CC(=O)N1CCc2cc(S(=O)(=O)NC(Cc3ccccc3)C(=O)Nc3cc(C)ccn3)ccc21 (stereo not shown) | 1.38% |
| O=C(NCc1ccccn1)C1CCN(S(=O)(=O)c2cccs2)CC1 | -15.8% |
| CCOc1ccc(C(=S)N2CCCC2)cc1 | -7.78% |
| COc1ccc(S(=O)(=O)NCC(c2cccnc2)N2CCN(Cc3ccccc3)CC2)cc1 (stereo not shown) | -58.5% |
| Cc1cccc(OCCn2c(=O)n(C)c3ccccc32)c1 | -13.6% |
| CC(C)CC(COCc1ccc(C(F)(F)F)cc1)N1CCN(C(=O)c2ccc(C(F)(F)F)cc2)CCC1=O (stereo not shown) | -16.7% |
| O=C(/C=C/c1ccco1)Nc1ccc2nc3n(c(=O)c2c1)CCCC3 | -8.17% |
| CC1CC(C)CN(C(=O)COC(=O)c2ccc3c(c2)C(=O)N(Cc2ccco2)C3=O)C1 (stereo not shown) | -68.7% |
| COc1cccc(C(=O)OCn2nnc3ccccc3c2=O)c1 | 0.671% |
| CCN(CC)C(=O)CSc1nnc(CNc2ccc(F)cc2)o1 | 1.13% |
| CCOc1ccc(C(=O)Nc2ccc3c(c2)OCCO3)cc1 | -1.74% |
| O=C(Oc1ccccc1)n1c(=S)oc2ccccc21 | 12.2% |
| COc1ccc(S(=O)(=O)Cc2ccc(C(=O)NCc3ccccc3OC)o2)cc1 | -41.6% |
| O=C(CCC(=O)OCC(=O)c1ccc([N+](=O)[O-])cc1)NC1CCCCC1 | -0.724% |
| COc1ccc(C2=Nn3c(nnc3-c3ccccc3)SC2)cc1OC | 7.08% |
